# From PubChem BioAssay
# Many of the other results were omitted from the sample, so hits are more common in it than they were.
# Pf apPOL inh: Pf-apPOL DNA polymerase inhibition; Recombinant Pf-apPOL, molecular beacon fluorescence, 1.5 h; inhibition, % at 10 µM; 210,000 tested, 0.25% active
# mHTT-CaM PPI inh: mHTT-calmodulin interaction abrogation. AlphaScreen His-mHTT/GST-CaM binding, luminescence. inhibition, % at 15 µM. 190,000 tested, 3.6% active
# Hits are given with their value; . = inactive; / = no result given; + = active, no number; ! = not confirmed by another sample. Cut-off read from the data, not from the text of the source: active = inhibition above about 50%; inactive = the rest.
SMILES,Pf apPOL inh,mHTT-CaM PPI inh
Cc1ccnc(NC(=O)c2ccc(C(C)C)cc2)c1,.,.
O=C(Nc1ccccc1F)c1cc2n(n1)C(C(F)(F)F)CC(c1ccco1)N2 (stereo not drawn),.,.
Cc1ccc(NC(=O)N2CC3CCCN3c3ccccc32)c(Cl)c1 (stereo not drawn),.,76
CCCCN(C)Cc1cccc([N+](=O)[O-])c1,.,.
Cc1noc(-c2ccccc2Cl)c1C(=O)NCCc1ccc(F)cc1,.,55
CC(=O)N(C)C1=C(N2CCCC2)C(=O)c2ccccc2C1=O,.,.
NS(=O)(=O)c1ccc2c(c1)C1C=CCC1C(C1CC=CCC1)N2 (stereo not drawn),.,95
Cc1cccc(NC(=O)Cc2nc(-c3ccccc3)n[nH]2)c1,.,.
Cc1cc(C)cc(N=C2NC(=O)/C(=C/c3ccccc3)S2)c1,.,.
O=[N+]([O-])c1ccc(Cc2ccncc2)cc1,.,.
O=C(Nc1cccc(-c2nc3ccccc3[nH]2)c1)c1cc(-c2ccco2)on1,.,.
C[C@H]1[C@@H]2C[C@H]([C@H]3CCCCN31)[C@H](OC(=O)NCc1ccc(Cl)cc1)C2,.,53
COc1cccc(C2C(N3C(=O)c4ccccc4C3=O)C(=O)N2c2ccc(C)c(Cl)c2)c1 (stereo not drawn),.,.
O=C(Nc1ccc(Cl)cc1)O/N=C(/c1cccc([N+](=O)[O-])c1)N1CCOCC1,.,.
Cc1cccc(N2CCN(C(=O)c3sc(Nc4ccc(F)cn4)nc3C)CC2)c1,.,85.0
O=C1S/C(=C\c2ccc(F)cc2)C(=O)N1CNc1ccc(Br)cc1,.,.
CCC(=O)NC(c1cccs1)c1cc([N+](=O)[O-])c2cccnc2c1O (stereo not drawn),.,100
Cc1cc(C)nc(Nc2nc(C(=O)NCCn3nc(-c4ccco4)ccc3=O)cs2)n1,.,62
O=C(c1ccc(Sc2cccc(Cl)c2)c([N+](=O)[O-])c1)N1CCN(c2ccccn2)CC1,.,.
Cc1ccc(OCCn2c(SCC(N)=O)nc3ccccc32)cc1,.,.
Cc1cc(C)c(S(=O)(=O)N2CCN(c3ccc(F)cc3)CC2)c(C)c1,.,.
CCOC(=O)CNC(=O)N1CCC2(CC1)Nc1ccccc1-n1cccc12,.,56
O=c1cc[nH]c2cc(N3CCOCC3)c(F)cc12,80,.
O=[N+]([O-])c1ccc2c(c1)C1C=CCC1C(C1CC=CCC1)N2 (stereo not drawn),/,.
COc1ccc(C2Nc3c(Cl)cccc3C3C=CCC32)cc1[N+](=O)[O-] (stereo not drawn),.,52
SMILES,Pf apPOL inh,mHTT-CaM PPI inh
CCOc1ccccc1Nc1nc(-c2ccccn2)cs1,.,.
O=C1C(Nc2cccc(I)c2)=C(N2CCOCC2)C(=O)c2ccccc21,.,86
CCCCC[C@H](C)N1C[C@H](COCc2ccccc2)Oc2cc(N3CC[C@@H](N(C)C)C3)ccc2S1(=O)=O,.,100
CCc1nnc(NC(=O)CSc2ncccn2)s1,.,.
O=C(/C=C/c1ccco1)c1ccc(NC(=O)c2ccco2)cc1,.,93
COc1ccccc1C1=NN(C(=O)CN2CCOCC2)C(c2ccc(C)cc2)C1 (stereo not drawn),.,.
Cc1cccc(C)c1Nc1c(-c2ccccn2)nc2ncccn12,.,100
CC(C)C(=O)NC(c1ccccc1Cl)c1ccc2cccnc2c1O (stereo not drawn),.,100.0
Cc1cc(=O)[nH]c(-n2nc(C)cc2NC(=O)c2snnc2C)n1,.,.
Cc1ccc(Nc2nc(-c3ccccc3)cs2)cc1C,.,73
COc1ccccc1CN1CCc2nc(N3CCN(c4ccccc4)CC3)ncc2C1,.,.
COc1cc(NC(=O)C2CC(c3cccc(OC)c3OC)=NO2)cc(OC)c1OC (stereo not drawn),.,.
CC(=O)Nc1ccc(/C=C2\OC(=O)c3c2cc(C)[nH]c3=O)cc1,.,.
COc1ccc(OC)c(Nc2ncnc3c2cnn3-c2ccc(C)cc2C)c1,.,.
Cc1ccc(-c2ncc(NC(=O)CC(C)(C)C)cn2)cc1,.,.
COc1ccc(CN(C)C2CCCCC2)cc1OC,.,.
c1ccc2c(c1)nnn2CCSCCn1nnc2ccccc21,.,.
O=C1C(=O)N(Cc2ccc(F)cc2)c2ccccc21,.,.
CCOC(=O)c1nc(N2CCCC2)c2oc3ccccc3c2n1,.,.
COc1ccccc1-n1c(SCc2ccc([N+](=O)[O-])cc2)nc2c(c1=O)SCC2,.,.
COc1cccc(C2CC(c3cccc(C)c3)=NN2C(=O)CN2CCCC2)c1 (stereo not drawn),.,100
COc1ccc(C(=O)N2CCc3nc4cc(-c5ccccc5)[nH]n4c(=O)c3C2)c(OC)n1,.,.
COc1ccc(CC(=O)NC2C3CC4CC(C3)CC2C4)cc1OC (stereo not drawn),.,.
Cc1cc(NCC(O)c2ccc([N+](=O)[O-])cc2)nc(-n2nc(C)cc2C)n1 (stereo not drawn),.,97
COc1ccc(C2=NN(CCC(=O)NCc3ccco3)C(=O)CC2)cc1,.,.
SMILES,Pf apPOL inh,mHTT-CaM PPI inh
CC(C)(C)N=C1Nc2ccccc2CNC12CCN(C(=O)c1n[nH]c3c1CCCC3)C2 (stereo not drawn),.,.
O=c1cc(-c2ccccc2Cl)oc2c(NS(=O)(=O)c3ccccc3C(F)(F)F)ccc(O)c12,.,.
CCC(=O)Nc1nc2ccccc2n1Cc1ccc(Cl)cc1,.,72
CC1(C)C(C=C(Cl)Cl)C1C(=O)Nc1cccc([N+](=O)[O-])c1 (stereo not drawn),.,72!
COC(=O)CNC(=O)N1CCOc2ccc(C)cc21,.,.
COc1cccc(C(=O)N2CCc3c(nc4cc(-c5ccccc5)[nH]n4c3=O)C2)c1OC,.,66
CNC(=O)c1cc2cc(Br)ccc2oc1=O,.,.
CCc1cc2c(cc(C(=O)N(C)C)n2C)s1,.,.
O=C(Cc1nc(-c2cccnc2)n[nH]1)Nc1ccc(F)cc1,.,.
Cn1c2c(c(=O)n(C)c1=O)C(c1ccc(Cl)cc1)C1=C(N2)c2ccccc2C1=O (stereo not drawn),.,.
CCN1CCOC(CC(=O)Nc2ccccc2)C1=O (stereo not drawn),.,.
O=S(=O)(N=C1SCCS1)c1ccccc1,.,.
CC(=O)N1N=C(c2ccccc2)CC1c1ccccc1[N+](=O)[O-] (stereo not drawn),.,.
O=C(CNC(=O)c1c[nH]c2ccccc12)NCCCn1ccnc1,.,.
CCN(CC)C(=O)CC[C@H]1CC[C@]2(CCCN(S(=O)(=O)c3ccccc3)C2)O1,.,98
CC(c1ccccc1)n1c(SCc2cc(=O)oc3cc(O)ccc23)n[nH]c1=O (stereo not drawn),.,/
Cn1nc(-c2nc(C3CC3)no2)c2c1CCN(C(=O)Nc1ccc(Cl)cc1)C2,.,63
COc1ccccc1C1CNCC1C(=O)NCc1ccc(F)cc1 (stereo not drawn),.,.
Cc1ccn2c(NCc3ccccc3)c(-c3ccccc3O)nc2c1,.,80
NC(=S)N/N=C/c1cc(Cl)cc(Cl)c1O,/,+
O=C(Nc1ccccc1Cl)N1CC2CCCN2c2ccccc21 (stereo not drawn),.,81
